# Laboratory results published in PubChem BioAssay.
# Where “and” joins values, the source holds several entries; their conditions need not be identical. Equal values may be shown once. Results filed as inconclusive are left out. For some assays here: Entries with a potency or affinity are not part of this list. Calls of active or inactive are those of the source. Unless noted, the rule behind the calls is not given here.
# Legend:
# [1] = P. berghei load reduction in hepatocytes – cell-based, HepG2, luciferase luminescence, HepG2 viability, primary screen (AID 624349; in the data active = parasite load remaining mostly below about 12%, no sharp cut-off; inactive = mostly above about 10%;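 note: 100% = mean of DMSO negative control wells on the same plate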); conditions: P. berghei liver stage in HepG2, luciferase luminescence, concentration not given here; parasite load remaining: stronger effect = lower value; viability: measured here: HepG2 viability without parasites
# [2] = molecular target: 6-phosphogluconate dehydrogenase, decarboxylating (Homo sapiens) (UniProt P52209); assay: inhibition of human phosphogluconate dehydrogenase – biochemical, recombinant enzyme, NADPH absorbance, primary screen (AID 1159550;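 active = at least 20% inhibition of 6-phosphogluconate dehydrogenase activity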); conditions: recombinant 6PGD, NADPH absorbance 341 nm; at 10 µM; stronger effect = higher value
# [3] = viability loss with induced miR-34 in A549 – imaging, A549 dox-inducible miR-34, nuclei and caspase counts, primary screen (AID 1347080;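 active = compounds whose cell count with miR-34 switched on is under 0.7 times the count with it off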); conditions: A549 miR-34 inducible, Hoechst nuclei count, 48 h
# [4] = MELAS cybrid and Rieske KO viability enhancers – cell-based, MELAS cybrids, Rieske KO mouse fibroblasts, CellTiter-Glo, primary screen (AID 1508586;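 active = mean z-score across replicates of 1.96 or higher in either the MELAS or the Rieske mutant cell line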;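 note: z relative to plate mean and SD of compound and empty wells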); conditions: low glucose
# [5] = molecular target: NAD(+) hydrolase SARM1 (Homo sapiens) (UniProt Q6SZW1); assay: blocking NAD cleavage by SARM1 SAM-TIR – cell lysate, NAD-Glo luminescence (AID 1508614;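 active = compound whose remaining NAD level is above about 45 nM, limit read from the data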;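 note: higher remaining NAD means stronger inhibition of SARM1 NADase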); conditions: SAM-TIR HEK293T lysate NADase, at 1 µM, stronger effect = higher value
# [6] = molecular target: Mitogen-activated protein kinase 7 (Homo sapiens) (UniProt Q13164); assay: Gal4-ERK5 driven luciferase induction – cell-based, HTS, primary screen (AID 1508626;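 active = luciferase signal above three times the same-plate solvent-only control wells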;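 note: luciferase driven by Gal4-ERK5 fusion binding five Gal4 sites before minimal TATA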); conditions: HeLa Gal4-ERK5 transactivation, 18 h, at 5 µM, stronger effect = higher value
# [7] = molecular target: ATP-dependent translocase ABCB1 (Homo sapiens) (UniProt P08183); assay: P-glycoprotein substrate transport blockade – cell-based (AID 377; in the data active = fluorescence slope change above about 50%); conditions: MDR1-expressing cells, fluorescent substrate accumulation slope; stronger effect = higher value; concentration not given here
# [8] = compounds altering circadian rhythm period length – cell-based, LOPAC library, luminescence reporter (AID 2774); conditions: circadian reporter cells, at 7 µM, actives lie on both sides;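 note: values are relative to mean of DMSO wells on each plate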
# [9] = compounds altering viability of human ES cells (AID 493140); conditions: human embryonic stem cell survival screen; stronger effect = higher value;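 note: cells exposed to compounds for four days before counting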
# [10] = test system: Hepatitis C virus NS3 helicase; assay: blockers of NS3h binding to ssDNA – biochemical, fluorescence polarization, LOPAC1280 library, primary screen (AID 687035; in the data active = inhibition above about 37%); conditions: Purified HCV NS3 helicase, Cy5-dT15 ssDNA binding fluorescence polarization; stronger effect = higher value; concentration not given here
# [11] = compounds altering Cy5-DNA-NS3h complex signal – biochemical, LOPAC1280, artefact control for HCV NS3 helicase inhibitor project (AID 687037); conditions: Cy5-DNA-NS3h complex fluorescence interference counterscreen
# [12] = blockers of cellular phospholipid synthesis – cell-based, LOPAC library, screen 4, primary screen (AID 1347384); conditions: animal cells, phospholipid biosynthesis inhibition screen; at 10 µM
# [13] = galactose survival enhancers in mitochondrial complex I cybrids – cell-based, galactose medium, ATP luminescence, primary screen (AID 1645843;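 active = z-score of at least 1.8 in each of two replicates, scored against plate mean and spread of sample wells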;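 note: positive z means more ATP and so rescue of galactose-driven cybrid death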); conditions: complex I mutant cybrid cells, 72 h, stronger effect = higher value
# [14] = chitosan synthesis blockers in C. neoformans – flow cytometry, Cibacron Brilliant Red staining (AID 1347148); conditions: Cryptococcus neoformans chitosan, stronger effect = lower value; at 10 µM unless noted;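 note: compound exposure lasted three days at 37 degrees C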
# [15] = blockers of polyQ-driven CASP3 activation – cell-based (AID 1583); conditions: polyglutamine-induced caspase-3 activation, cell assay; stronger effect = higher value;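 tested at 10 µM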
# [16] = yeast 75Q aggregation reduction – 75Q-TubU reporter (AID 1593); conditions: Yeast 75Q polyglutamine aggregation reporter
# [17] = restoration of touch response, mutant HTT neurons – whole organism, C. elegans mechanosensory neurons, N-terminal huntingtin (AID 1599); conditions: C. elegans polyQ-huntingtin mechanosensory neurons, stronger effect = higher value
# [18] = blockers of cytochrome c efflux from mitochondria – biochemical, purified mitochondria (AID 1603); conditions: stronger effect = lower value;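 note: mouse liver mitochondria challenged with calcium chloride; signal normalized to the plate average as 100%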
# [19] = polyglutamine aggregate formation blockers (AID 1604); conditions: polyglutamine-induced protein aggregation inhibition assay; stronger effect = higher value; tested at 2.5 µM
# [20] = rescue of PC12 cells from polyQ htt toxicity – LDH release (AID 1610); conditions: PC12 mutant huntingtin toxicity, final LDH at 4 uM, stronger effect = lower value
# [21] = glutamate transport activators, MN-1 cells, MN-1 cell line (AID 1612); conditions: MN-1 motor neuron cells, stronger effect = higher value;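 note: tested at 1 µM final; 0% = mean of DMSO vehicle wells on each plate; positive means more glutamate uptake than control and negative means less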
# [22] = GFP-Q80 aggregate reduction, neuronal-like cells, cell-based, NGF-treated PC12, GFPQ80 (AID 1614); conditions: PC12 NGF-treated GFP-polyQ80 inclusion reduction;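 note: lower means fewer inclusions and 0 means no inclusions at all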
# [23] = 75Q-TubH aggregate inhibition, S. cerevisiae, yeast (AID 1616); conditions: S. cerevisiae 75Q-TubH polyglutamine aggregation suppression; stronger effect = higher value
# [24] = stronger effect = lower value, cell number ratio, induced over uninduced
# [25] = measured here: relative caspase fold change +Dox/-Dox
# [26] = measured here: total cells with miR-34 induction, stronger effect = lower value
# [27] = measured here: total cells without miR-34 induction
# [28] = MELAS cybrid survival, CellTiter-Glo 48 h, stronger effect = higher value
# [29] = Rieske KO mouse fibroblast survival, CellTiter-Glo 72 h
# Sequence of 6-phosphogluconate dehydrogenase, decarboxylating (Homo sapiens) (P52209 whole entry, looked up): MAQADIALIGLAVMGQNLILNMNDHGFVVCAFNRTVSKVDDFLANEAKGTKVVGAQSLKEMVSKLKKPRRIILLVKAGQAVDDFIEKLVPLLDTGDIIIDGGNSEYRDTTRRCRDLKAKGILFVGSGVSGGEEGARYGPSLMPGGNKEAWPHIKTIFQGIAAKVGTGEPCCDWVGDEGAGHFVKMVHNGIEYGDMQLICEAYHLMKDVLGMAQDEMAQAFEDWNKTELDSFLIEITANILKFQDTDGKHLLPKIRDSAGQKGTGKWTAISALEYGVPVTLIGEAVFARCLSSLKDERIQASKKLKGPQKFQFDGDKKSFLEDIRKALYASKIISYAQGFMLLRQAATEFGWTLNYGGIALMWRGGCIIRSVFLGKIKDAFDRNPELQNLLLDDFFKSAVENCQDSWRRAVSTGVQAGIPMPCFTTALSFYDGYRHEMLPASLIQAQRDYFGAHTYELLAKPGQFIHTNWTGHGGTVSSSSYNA
# Sequence of Mitogen-activated protein kinase 7 (Homo sapiens) (Q13164 whole entry, looked up, the tested form may be a part): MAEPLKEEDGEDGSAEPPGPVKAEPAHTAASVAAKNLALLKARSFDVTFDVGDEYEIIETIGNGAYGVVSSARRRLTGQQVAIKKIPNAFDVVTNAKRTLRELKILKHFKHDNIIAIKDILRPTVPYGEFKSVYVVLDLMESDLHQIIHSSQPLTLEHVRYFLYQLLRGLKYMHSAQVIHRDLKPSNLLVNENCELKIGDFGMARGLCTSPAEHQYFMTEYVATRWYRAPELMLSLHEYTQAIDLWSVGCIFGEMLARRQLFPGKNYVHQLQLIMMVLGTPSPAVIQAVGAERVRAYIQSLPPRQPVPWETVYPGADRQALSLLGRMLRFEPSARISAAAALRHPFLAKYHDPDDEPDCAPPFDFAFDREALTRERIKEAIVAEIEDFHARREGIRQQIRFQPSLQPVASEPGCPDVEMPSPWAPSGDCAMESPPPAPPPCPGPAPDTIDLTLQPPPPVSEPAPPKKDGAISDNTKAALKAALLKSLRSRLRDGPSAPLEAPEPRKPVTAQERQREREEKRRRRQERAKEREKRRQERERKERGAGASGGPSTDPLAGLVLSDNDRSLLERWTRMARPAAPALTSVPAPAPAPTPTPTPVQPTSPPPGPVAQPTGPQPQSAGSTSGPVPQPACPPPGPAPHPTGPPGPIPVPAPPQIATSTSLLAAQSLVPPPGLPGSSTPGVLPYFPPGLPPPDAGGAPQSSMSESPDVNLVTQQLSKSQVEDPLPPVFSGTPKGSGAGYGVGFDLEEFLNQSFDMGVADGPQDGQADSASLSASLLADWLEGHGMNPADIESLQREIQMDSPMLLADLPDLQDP
# Sequence of NAD(+) hydrolase SARM1 (Homo sapiens) (Q6SZW1 whole entry, looked up, the tested form may be a part): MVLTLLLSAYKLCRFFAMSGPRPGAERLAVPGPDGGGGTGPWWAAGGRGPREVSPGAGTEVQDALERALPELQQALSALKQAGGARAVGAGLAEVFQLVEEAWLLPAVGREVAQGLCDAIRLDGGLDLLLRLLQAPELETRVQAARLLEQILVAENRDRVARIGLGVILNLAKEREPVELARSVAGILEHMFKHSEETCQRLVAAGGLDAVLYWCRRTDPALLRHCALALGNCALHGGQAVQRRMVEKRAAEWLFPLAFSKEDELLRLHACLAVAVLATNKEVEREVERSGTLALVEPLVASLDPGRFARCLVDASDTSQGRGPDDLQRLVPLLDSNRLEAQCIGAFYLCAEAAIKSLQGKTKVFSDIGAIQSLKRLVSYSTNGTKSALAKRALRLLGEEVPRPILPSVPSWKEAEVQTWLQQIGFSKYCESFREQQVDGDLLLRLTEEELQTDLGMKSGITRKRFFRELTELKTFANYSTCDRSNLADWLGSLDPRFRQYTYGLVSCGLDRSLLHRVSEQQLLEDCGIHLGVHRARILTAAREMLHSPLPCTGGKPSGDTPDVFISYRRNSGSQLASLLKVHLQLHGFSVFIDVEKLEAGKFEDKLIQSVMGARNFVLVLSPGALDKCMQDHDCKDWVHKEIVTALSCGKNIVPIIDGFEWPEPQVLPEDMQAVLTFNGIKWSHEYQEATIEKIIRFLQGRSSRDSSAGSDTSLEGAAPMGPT
# Sequence of ATP-dependent translocase ABCB1 (Homo sapiens) (P08183 whole entry, looked up): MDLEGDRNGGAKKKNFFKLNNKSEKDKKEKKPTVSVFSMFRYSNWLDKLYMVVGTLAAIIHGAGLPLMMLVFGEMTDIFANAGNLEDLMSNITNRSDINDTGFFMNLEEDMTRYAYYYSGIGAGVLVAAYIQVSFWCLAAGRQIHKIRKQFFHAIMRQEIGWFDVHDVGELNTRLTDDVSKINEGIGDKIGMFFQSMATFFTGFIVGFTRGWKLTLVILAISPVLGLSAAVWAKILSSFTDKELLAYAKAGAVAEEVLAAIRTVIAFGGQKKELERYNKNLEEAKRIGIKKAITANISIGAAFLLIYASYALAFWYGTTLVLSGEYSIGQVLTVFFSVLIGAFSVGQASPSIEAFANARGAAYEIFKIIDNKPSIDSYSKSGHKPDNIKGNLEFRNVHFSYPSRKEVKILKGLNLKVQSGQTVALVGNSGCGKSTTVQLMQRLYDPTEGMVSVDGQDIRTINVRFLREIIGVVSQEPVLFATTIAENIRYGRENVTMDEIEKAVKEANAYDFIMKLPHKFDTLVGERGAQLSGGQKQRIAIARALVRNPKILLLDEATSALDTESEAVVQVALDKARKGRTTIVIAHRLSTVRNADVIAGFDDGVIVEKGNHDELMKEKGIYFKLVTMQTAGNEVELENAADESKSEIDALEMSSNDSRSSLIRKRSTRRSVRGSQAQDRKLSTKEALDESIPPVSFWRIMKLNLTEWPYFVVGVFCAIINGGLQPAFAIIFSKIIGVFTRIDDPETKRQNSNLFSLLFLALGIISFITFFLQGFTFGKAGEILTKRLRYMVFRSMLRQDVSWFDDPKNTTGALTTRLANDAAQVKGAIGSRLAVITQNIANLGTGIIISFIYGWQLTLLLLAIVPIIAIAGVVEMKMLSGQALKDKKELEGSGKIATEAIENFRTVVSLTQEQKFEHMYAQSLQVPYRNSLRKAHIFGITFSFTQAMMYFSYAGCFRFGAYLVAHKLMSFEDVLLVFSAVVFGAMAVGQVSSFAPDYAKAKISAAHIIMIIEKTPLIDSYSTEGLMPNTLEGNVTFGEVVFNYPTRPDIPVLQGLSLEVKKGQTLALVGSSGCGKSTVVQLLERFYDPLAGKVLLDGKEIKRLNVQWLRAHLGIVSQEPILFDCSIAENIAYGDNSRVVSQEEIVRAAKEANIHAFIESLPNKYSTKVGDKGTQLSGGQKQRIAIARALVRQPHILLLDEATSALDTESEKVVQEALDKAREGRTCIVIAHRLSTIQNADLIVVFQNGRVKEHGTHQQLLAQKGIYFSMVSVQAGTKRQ
smiles,measurement,setting,value
NCC[C@H](O)C(=O)N[C@@H]1C[C@H](N)[C@@H](O[C@H]2O[C@H](CN)[C@@H](O)[C@H](O)[C@H]2O)[C@H](O)[C@H]1O[C@H]1O[C@H](CO)[C@@H](O)[C@H](N)[C@H]1O,parasite load remaining,[1],126% (inactive)
same,viability,[1],113%
same,inhibition,[2],-15.3% (inactive)
same,fold change,[3]; [24],0.816 (inactive)
same,fold change,[3]; [25],1.79
same,cell count,[3]; [26],8210
same,cell count,[3]; [27],10100
same,z-score,[4]; [28],-0.451 (inactive)
same,z-score,[4]; [29],-0.0793
same,remaining NAD,[5],10 nM (inactive)
same,luciferase signal,[6],60 AU (inactive)
CO/N=C(\C(=O)N[C@@H]1C(=O)N2C(C(=O)O)=C(COC(N)=O)CS[C@H]12)c1ccco1,parasite load remaining,[1],120% (inactive)
same,viability,[1],107%
same,inhibition,[2],-1.88% (inactive)
same,fold change,[3]; [24],0.899 (inactive)
same,fold change,[3]; [25],1.25
same,cell count,[3]; [26],8800
same,cell count,[3]; [27],9790
same,z-score,[4]; [28],-0.736 (inactive)
same,z-score,[4]; [29],-1.31
same,remaining NAD,[5],10 nM (inactive)
same,luciferase signal,[6],48 AU (inactive)
C=C[C@H]1CN2CCC1C[C@@H]2[C@@H](O)c1ccnc2ccc(OC)cc12 (some centres not stated),fluorescence slope change,[7],95% (active)
same,period change,[8],-0.225 h (inactive)
same,survival,[9],6.17 (inactive)
same,parasite load remaining,[1],28.6% (inactive)
same,viability,[1],94.6%
same,inhibition,[10],-1% (inactive)
same,fluorescence ratio (interference),[11],1 (inactive)
same,inhibition,[2],-0.543% (inactive)
same,fold change,[3]; [24],1.07 (inactive)
same,fold change,[3]; [25],1.29
same,cell count,[3]; [26],9920
same,cell count,[3]; [27],9300
same,outcome,[12],inactive
same,z-score,[13],-1.04 (inactive)
CCCCC/C=C\C/C=C\C/C=C\C/C=C\CCCC(=O)O,survival,[9],45.6 (inactive)
same,inhibition,[2],9.46% (inactive)
same,fold change,[3]; [24],1.06 (inactive) and 1 (inactive)
same,fold change,[3]; [25],1.01 and 0.893
same,cell count,[3]; [26],5710 and 5370
same,cell count,[3]; [27],5370 and 5360
same,fold fluorescence,[14],5.45 (inactive)
COc1ccc(C(Cl)=C(c2ccc(OC)cc2)c2ccc(OC)cc2)cc1,fluorescence slope change,[7],9.3% (inactive)
same,survival,[9],4.42 (inactive)
same,parasite load remaining,[1],9.26% (inactive) and 45.4% (inactive) and 50.6% (inactive)
same,viability,[1],85.2% and 70.2% and 89.6%
same,inhibition,[2],7.15% (inactive)
same,fold change,[3]; [24],0.946 (inactive) and 0.925 (inactive)
same,fold change,[3]; [25],1.03 and 1.43
same,cell count,[3]; [26],9940 and 11400
same,cell count,[3]; [27],10500 and 12300
same,z-score,[4]; [28],0.437 (inactive)
same,z-score,[4]; [29],0.0944
same,luciferase signal,[6],40 AU (inactive)
C=C(C)C1CC=C(C(=O)O)CC1 (configuration not stated),period change,[8],0.05 h (inactive)
same,inhibition,[10],2% (inactive)
same,fluorescence ratio (interference),[11],0.9 (inactive)
same,inhibition,[2],7.19% (inactive)
same,fold change,[3]; [24],0.98 (inactive)
same,fold change,[3]; [25],1.41
same,cell count,[3]; [26],9720
same,cell count,[3]; [27],9920
same,outcome,[12],inactive
same,z-score,[13],1.06 (inactive)
O=C(O)c1cc2cc(Cc3cccnc3)ccc2o1,inhibition,[15],22.5%
same,score,[16],1.36
same,rescue above control,[17],-5.98
same,cytochrome c release ratio,[18],1.03
same,inhibition of aggregation,[19],1.59%
same,normalised LDH release,[20],1.48
same,glutamate uptake change,[21],-0.47%
same,inclusion score,[22],2
same,aggregation suppression score,[23],1.23
same,period change,[8],0.065 h (inactive)
same,parasite load remaining,[1],124% (inactive)
same,viability,[1],73.4%
same,inhibition,[10],-2% (inactive)
same,fluorescence ratio (interference),[11],1 (inactive)
same,inhibition,[2],4.63% (inactive)
same,fold change,[3]; [24],0.956 (inactive) and 0.926 (inactive)
same,fold change,[3]; [25],0.671 and 1.19
same,cell count,[3]; [26],10100 and 5310
same,cell count,[3]; [27],10600 and 5730
same,outcome,[12],inactive
same,z-score,[13],0.16 (inactive)
CCOc1nc2cccc(C(=O)OC(C)OC(=O)OC3CCCCC3)c2n1Cc1ccc(-c2ccccc2-c2nn[nH]n2)cc1 (configuration not stated),parasite load remaining,[1],137% (inactive) and 50.7% (inactive)
same,viability,[1],83.9% and 101%
same,inhibition,[2],2.36% (inactive)
same,fold change,[3]; [24],0.972 (inactive) and 0.852 (inactive)
same,fold change,[3]; [25],0.675 and 3.41
same,cell count,[3]; [26],8090 and 11000
same,cell count,[3]; [27],8320 and 12900
same,z-score,[4]; [28],0.432 (inactive)
same,z-score,[4]; [29],-0.0296
same,remaining NAD,[5],10 nM (inactive)
same,luciferase signal,[6],40 AU (inactive)
COc1ccc(-c2cc(=O)c3c(O)c(OC)c(OC)cc3o2)cc1O,inhibition,[2],3.27% (inactive)
same,fold change,[3]; [24],1.03 (inactive)
same,fold change,[3]; [25],0.681
same,cell count,[3]; [26],5880
same,cell count,[3]; [27],5680
same,outcome,[12],inactive
same,z-score,[13],0.86 (inactive)
CO[C@H]1C[C@H](O[C@H]2[C@H](C)[C@@H](O[C@@H]3O[C@H](C)C[C@H](N(C)C)[C@H]3O)[C@@H](C)C[C@@]3(CO3)C(=O)[C@H](C)[C@@H](O)[C@@H](C)[C@@H](C)OC(=O)[C@@H]2C)O[C@@H](C)[C@@H]1O,parasite load remaining,[1],43.4% (inactive)
same,viability,[1],44.8%
same,inhibition,[2],-12.7% (inactive)
same,fold change,[3]; [24],0.882 (inactive)
same,fold change,[3]; [25],0.459
same,cell count,[3]; [26],8150
same,cell count,[3]; [27],9240
same,remaining NAD,[5],10 nM (inactive)
same,luciferase signal,[6],32 AU (inactive)
CC(=O)O[C@H]1C[C@@]2(C)[C@@H](C[C@@H](O)[C@H]3[C@@]4(C)CC[C@@H](O)[C@@H](C)[C@@H]4CC[C@@]32C)/C1=C(\CCC=C(C)C)C(=O)O,survival,[9],5.08 (inactive)
same,parasite load remaining,[1],64.8% (inactive)
same,viability,[1],78.6%
same,inhibition,[2],4.42% (inactive)
same,remaining NAD,[5],10 nM (inactive)
same,luciferase signal,[6],128 AU (inactive)
CO[C@H]1C[C@H](O[C@@H]2/C(C)=C/C[C@@H]3C[C@@H](C[C@]4(CC[C@H](C)[C@@H](C5CCCCC5)O4)O3)OC(=O)[C@@H]3C=C(C)/C(=N/O)[C@H]4OC/C(=C\C=C\[C@@H]2C)[C@]43O)O[C@@H](C)[C@@H]1O,inhibition,[2],-18% (inactive)
same,remaining NAD,[5],23 nM (inactive)
same,luciferase signal,[6],36 AU (inactive)
